# PREPL inhibitor = inhibitors of human prolyl oligopeptidase-like enzyme PREPL. recombinant PREPL, fluorescence polarization activity-based probe. 320,000 tested, 0.68% active. inhibition, % at 5.96 µM. Q4J6C6. AID 2751; in the data active means inhibition above about 43%;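 further: 0% = enzyme with DMSO and 100% = wells lacking enzyme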
# DSG3 Ab inh = blocks pemphigus antibody binding to human desmoglein-3. P32926. DSG3-coupled beads, scFv-anti-DSG3-GFP binding, flow cytometry; stronger effect = lower value. binding (percent of control), % at 10 µM. 310,000 tested, 0.48% active. AID 588358;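 active means binding more than 3 SD below its plate's average and above zero; inconclusive means below that plate limit but binding exactly zero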;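 further: hits lower antibody fragment binding to DSG3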
# Target sequence (P32926 whole entry, looked up, the tested form may be a part): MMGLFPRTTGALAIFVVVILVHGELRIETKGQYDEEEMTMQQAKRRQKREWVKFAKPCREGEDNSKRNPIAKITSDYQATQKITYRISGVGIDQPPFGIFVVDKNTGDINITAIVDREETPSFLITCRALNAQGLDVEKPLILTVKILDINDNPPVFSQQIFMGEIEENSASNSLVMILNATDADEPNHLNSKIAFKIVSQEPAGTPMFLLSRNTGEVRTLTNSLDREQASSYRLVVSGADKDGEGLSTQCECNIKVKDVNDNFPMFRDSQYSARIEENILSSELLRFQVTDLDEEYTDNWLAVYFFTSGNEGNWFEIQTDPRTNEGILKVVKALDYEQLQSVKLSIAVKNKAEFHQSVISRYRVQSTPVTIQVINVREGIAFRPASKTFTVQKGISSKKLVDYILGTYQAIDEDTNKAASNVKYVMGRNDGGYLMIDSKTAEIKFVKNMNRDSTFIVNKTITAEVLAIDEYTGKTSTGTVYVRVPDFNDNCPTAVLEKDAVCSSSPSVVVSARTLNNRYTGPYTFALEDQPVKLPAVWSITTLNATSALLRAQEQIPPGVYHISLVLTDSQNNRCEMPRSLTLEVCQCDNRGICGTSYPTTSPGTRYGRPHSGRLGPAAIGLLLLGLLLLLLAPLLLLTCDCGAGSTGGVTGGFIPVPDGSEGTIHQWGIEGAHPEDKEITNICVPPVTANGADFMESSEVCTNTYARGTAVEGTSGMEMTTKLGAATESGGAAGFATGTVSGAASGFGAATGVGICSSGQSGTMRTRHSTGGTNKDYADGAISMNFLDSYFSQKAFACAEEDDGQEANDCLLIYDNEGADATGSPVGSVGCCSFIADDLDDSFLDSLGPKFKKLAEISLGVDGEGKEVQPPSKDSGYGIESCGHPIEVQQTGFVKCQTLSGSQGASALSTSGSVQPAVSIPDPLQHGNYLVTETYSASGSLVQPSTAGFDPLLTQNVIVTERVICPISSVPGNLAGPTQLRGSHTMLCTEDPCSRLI
# GRK2 aptamer HTS = human GRK2 inhibition via aptamer displacement; 330,000 tested, 0.59% active; inhibition of aptamer binding, % at 10 µM; bead flow cytometry, FAM-aptamer displacement from GRK2; P25098;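 active means inhibition of aptamer binding above 40%, roughly 3 SD of noise, on plates passing a quality check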;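 further: median bead fluorescence of bound FAM aptamer so fluorescent compounds give negative values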
# GASC-1 inh = inhibitors of human GASC-1 (JMJD2C) demethylase; Q9H3R0; GST-JMJD2C(1-420) H3K9me3 demethylation, DELFIA europium; inhibition, % at 2.35 µM; 330,000 tested, 0.069% active;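 active means more than half of a compound's replicate wells show inhibition beyond 50%, single wells judged on their own value; inconclusive means some, but no more than half, of replicates pass 50% inhibition; inactive means no replicate passes 50% inhibition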;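 further: signal counts dimethyl H3K9 product captured on neutravidin plate; 0% = median of DMSO wells and 100% = 0.3 times that DMSO median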
# VLA-4 inh = inhibition in a human VLA-4 binding assay | P13612 | VLA-4 expressing cells, ligand binding flow cytometry | inhibition, % (about 7 µM as worked out from the volumes in the protocol) | 330,000 tested, 0.2% active | AID 2557; in the data active means inhibition above about 50%
# VLA-4 allo CP = human VLA-4 allosteric modulation in cherry picked compounds; AID 2813; 1,300 tested, 2% active; shares compounds with VLA-4 inh; inhibition, % at 6.7 µM; U937 cells, HUTS-21 LIBS mAb binding, flow cytometry; LDV ligand present at threefold Kd; in the data active means inhibition above about 40%;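 further: 0% = ligand without compound and 100% = no ligand background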
# Numbers without * were called inactive; ? = inconclusive; / = not tested or not shown. Sampled rows, rich in hits. Any-hit rate of the full collection: about 1.6%.
SMILES,PREPL inhibitor,DSG3 Ab inh,GRK2 aptamer HTS,GASC-1 inh,VLA-4 inh,VLA-4 allo CP
CC(=O)Nc1ccc(C=NNc2ccc([N+](=O)[O-])cc2S(=O)(=O)Nc2ccccc2C(=O)O)cc1,20,/,0,6,6,/
CC(=O)c1cccc(NC(=O)CSCc2ccc(Br)cc2)c1,-10,111,1,8,13,/
CC(C)(C)c1ccc(-c2noc(-c3ccc4c(c3)CCO4)n2)cc1,-11,106,0,-5,-4,/
O=C(c1cc(-c2cccnc2)nc2ccc(Br)cc12)N1CCN(c2ncccn2)CC1,-11,121,1,4,1,-3
COc1ccccc1/C=C/C(=O)NC(=S)NCC1CCCO1 (stereo not drawn),-2,103,0,-2,2,/
O=C(Nc1ccccc1Cl)OCc1cncs1,-1,106,3,9,-15,0
COc1ccccc1NCC(=O)N1CCN(S(=O)(=O)c2ccccc2)CC1,18,/,0,2,-8,/
CC(NC(=O)COC(=O)CN1C(=O)c2ccccc2C1=O)c1ccccc1 (stereo not drawn),5,99,0,-1,44,/
COc1ccc2c(COC(=O)c3n[nH]c4ccccc34)cc(=O)oc2c1,-14,108,0,0,-3,/
Cc1cccc(NC(=O)Cn2c(=O)oc3ccccc32)c1C,2,102,1,14,-20,-4
C=CCNC(=O)N1CCC(n2nccc2NC(=O)CCCc2ccccc2)CC1,6,98,2,-21,-85,/
CCCCNC(=O)C(Cc1ccccc1)NS(=O)(=O)c1ccc2c(c1)c(=O)n(C)c(=O)n2C (stereo not drawn),9,107,11,-2,50*,-5
c1ccc(C2Nc3ccccc3C3OCCCC23)cc1 (stereo not drawn),23,125,1,19,-8,/
CC(C)(C)OC(=O)N1CCCN(C(=O)Nc2cccc(Cl)c2)CC1,7,110,0,0,9,/
O=C(O)c1cc(-c2ccco2)nc2ccccc12,-3,100,24,-5,-17,/
FC(F)Oc1ccc(NC(=S)NCc2ccccc2)cc1,11,97,0,-8,22,/
CCCCOc1ccc(C(C)NC(=O)CCS(=O)(=O)Cc2ccccc2Cl)cc1 (stereo not drawn),-4,13*,0,2,/,/
COc1ccc(CN2C(=O)c3cccnc3C2=O)cc1S(=O)(=O)N1CC(C)Oc2ccccc21 (stereo not drawn),-7,98,0,-14,56*,0
COCCCNC(=O)Cn1c(=O)oc2cc(S(=O)(=O)N3CC(C)CC(C)C3)ccc21 (stereo not drawn),0,103,3,-12,17,/
COc1cc(/C=C\C(=O)NCc2ccc3c(c2)cc(C)n3C)cc(OC)c1OC,14,94,0,35,14,/
COc1ccc(CCNC(=O)C2CCCN(S(=O)(=O)N3CCCCCC3)C2)cc1OC (stereo not drawn),3,102,1,10,-18,/
COc1ccccc1NC(=O)N1CCN(c2ccccn2)CC1,2,101,0,-17,52*,-4
CCCCN1C(=O)/C(=C/C=C2\Oc3ccccc3N2CC)SC1=S,/,192,/,-10,/,/
COCCCn1c(=O)c2sccc2n(Cc2ccccc2)c1=O,0,93,1,-14,10,/
CC1=C(C(=O)OCCBr)C(c2cccc3ccccc23)NC(=O)N1 (stereo not drawn),-18,88,2,-5,10,/
SMILES,PREPL inhibitor,DSG3 Ab inh,GRK2 aptamer HTS,GASC-1 inh,VLA-4 inh,VLA-4 allo CP
CCN(C(=O)CSc1nc2ccc(C)cc2[nH]1)C1CCS(=O)(=O)C1 (stereo not drawn),4,/,0,18,6,/
CCc1ccc(N2C(=O)c3cc(N4CCOCC4)c([N+](=O)[O-])cc3C2=O)cc1,5,/,0,-1,43,-12
C#CCOCCOCCOCCNc1nc(N2CCN(C(=O)C(Cc3cc4ccccc4[nH]3)n3cc(C(N)Cc4ccc(O)cc4)nn3)CC2)nc(N2CCN(C(=O)C(CCC(=O)O)n3cc(C(N)C(C)CC)nn3)CC2)n1 (stereo not drawn),31,104,2,-1,13,/
Cc1ccc(NC(=O)CS(=O)CC(=O)Nc2ccc3c(c2)OCO3)cc1Cl (stereo not drawn),10,98,0,-12,5,/
C/C(CC(=O)Nc1cccc2c1CCCC2)=N\NC=O,11,112,7,1,12,/
CS(=O)(=O)N1Cc2ccccc2CC1C(=O)OCC(=O)NCCc1ccc(S(N)(=O)=O)cc1 (stereo not drawn),18,97,0,9,2,/
CC1CCN(c2nc3ccc(C(=O)NCCCN4CCCCC4C)cc3s2)CC1 (stereo not drawn),-7,109,0,-24,1,3
COc1ccc(NC(=O)Nc2ccc3c(c2)C(=O)N([C@H](C)CO)C[C@H](C)[C@@H](CN(C)C(=O)NC2CCCCC2)O3)cc1,15,96,0,-2,50*,6
C/C(CC(=O)Nc1ccc(Cl)c(Cl)c1)=N\NC(N)=S,-11,/,0,-10,19,/
C=CCN(c1ccc(C(=O)NCCc2ccccc2)cc1)S(C)(=O)=O,3,97,0,-6,0,/
O=C(CN1CCN(Cc2ccccc2)CC1)N/N=C/C=C/c1ccccc1[N+](=O)[O-],2,104,0,5,43,-14
Cc1cc(C)c(C(=O)NC2CC(C)(C)Cc3c2cnn3-c2ccccc2)o1 (stereo not drawn),3,105,0,-3,-2,/
CNC(=O)NC(=O)COC(=O)CCCSc1nc2ccccc2s1,13,110,2,6,18,/
CCOc1ccc(Oc2c(/C=N/NC(=O)COc3ccccc3OC)c(C)nn2-c2ccccc2)cc1,23,126,0,4,46,3
O=C(COc1cc2oc(=O)c3c(c2cc1Cl)CCC3)Nc1cccnc1,22,77*,19,29,4,/
CCCCNC(=O)Cn1c(=O)oc2cc(S(=O)(=O)N3CC(C)CC(C)C3)ccc21 (stereo not drawn),-7,103,2,0,-10,-4
Nc1ccc(S(=O)(=O)c2ccccc2)nc1,5,93,4,?,44,-10
C=CCn1c(=O)n(CCOC)c(=O)c2sc3ccccc3c21,-1,94,3,30,10,/
CS(=O)(=O)NN1C(=O)c2ccccc2NC12CCCC2,-1,95,1,8,22,/
CC(C)n1cc(-c2nc(C(=O)NN)cs2)c(=O)n(Cc2ccccc2)c1=O,-4,/,2,-6,2,/
COCCCN(C(=O)CCOc1ccc(C)cc1)c1c(N)n(Cc2ccccc2)c(=O)[nH]c1=O,14,105,7,-16,50*,4
CCC(=O)Nc1nnc(-c2ccc(Cl)s2)o1,3,78,1,-17,45,0
CCC1CCCCN1CCCNC(=O)c1ccc(N2CCCC2=O)cc1 (stereo not drawn),-1,95,3,1,2,/
CC(C)[C@H](NC(=O)N1c2ccccc2NC(=O)[C@@H]1C(C)C)C(=O)N[C@@H](Cc1ccccc1)C(=O)O,-2,105,0,-15,64*,10
